Reference: PubChem BioAssay (NCATS)
Records with an inconclusive call do not appear. Calls of active or inactive are those of the source. The call rests on the fitted dose curve; in most records, active means well fitted cell-killing curve with a large enough effect; inconclusive means small, poorly fitted or top-dose-only effect, or effect the other way; inactive means flat fitted curve, though single readings scatter. Where a SMILES comes first, the peptide text is derived from it. [ ]: non-standard residue; d: D form. ξ: configuration not given here. ξPhe(βξ-Me) = CC(c1ccccc1)C(N)C(=O)O; GABA = NCCCC(=O)O

Legend:
Experiment in all cases: Primary qHTS to identify gynecologic anti-cancer compounds using libraries of approved drugs and bioactive compounds (AID 1345084); further: nearly all actives have a fitted effect of over 55% in size
Details in all cases: Gynecologic cancer cell panel viability, ATPlite luminescence, 48 h; series mostly up to 57.5 µM
JEG-3 = test system: JEG-3
Summary of the method: (§1)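 48 h compound exposure at 37 C, 5% CO2; five-point qHTS. ATPlite luminescence readout of cell ATP.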

OV90 = test system: OV90
Summary of the method: as §1

PA-1 = test system: PA-1
Summary of the method: as §1

SKOV3 = test system: SKOV3
Summary of the method: as §1

Tov-21-G = test system: Tov-21-G
Summary of the method: as §1

Tov112D = test system: Tov112D
Summary of the method: as §1
On the % scale 0 is the no-effect control and ±100 the full control effect.

CC1=CC(=O)CC2C1(O)CCC(C)C21CC(c2ccoc2)OC1=O (stereo not drawn)
inactive: Potency (JEG-3) | Potency (OV90) | Potency (PA-1) | Potency (SKOV3) | Potency (Tov-21-G) | Potency (Tov112D)

O=c1[nH]ccc2cc(OC3CCNCC3)ccc12
inactive: Potency (JEG-3) | Potency (OV90) | Potency (PA-1) | Potency (SKOV3) | Potency (Tov-21-G) | Potency (Tov112D)

COc1cc2c(cc1OC)N1C(=O)C[C@]34C=CCN5CC[C@@H]2[C@@H](CC3)[C@]514
inactive: Potency (JEG-3) | Potency (OV90) | Potency (PA-1) | Potency (SKOV3) | Potency (Tov-21-G) | Potency (Tov112D)

C[C@@H]1O[C@@H](O[C@H]2[C@H](OC(=O)[C@]34CCC(C)(C)C[C@H]3C3=CCC5[C@@]6(C)C[C@H](O)[C@H](O[C@@H]7O[C@H](CO)[C@@H](O[C@H]8OC[C@](O)(CO)[C@H]8O)[C@H](O)[C@H]7O)[C@@](C)(CO)C6[C@H](O)C[C@@]5(C)[C@]3(C)C[C@H]4O)OC[C@H](O)[C@@H]2O)[C@H](O)[C@H](O)[C@H]1O[C@@H]1OC[C@@H](O)[C@H](O[C@@H]2OC[C@](O)(CO)[C@H]2O)[C@H]1O (stereo partly drawn)
inactive: activity change, negative = cytotoxicity (JEG-3) 23.3% [at 6.55 µM] | activity change, negative = cytotoxicity (OV90) -28.7% [at 6.55 µM] | activity change, negative = cytotoxicity (PA-1) 18.7% [at 6.55 µM] | activity change, negative = cytotoxicity (SKOV3) 13.1% [at 6.55 µM] | activity change, negative = cytotoxicity (Tov-21-G) -9.27% [at 6.55 µM] | activity change, negative = cytotoxicity (Tov112D) -0.812% [at 6.55 µM]

O=C1CSc2ccccc2N1Cc1cccc(C(F)(F)F)c1
inactive: Potency (JEG-3) | Potency (OV90) | Potency (PA-1) | Potency (SKOV3) | Potency (Tov-21-G) | Potency (Tov112D)

CC1CC(=O)C2=C(CCC3(O)C(O)c4c(O)cccc4C(=O)C23O)C1 (stereo not drawn)
inactive: Potency (JEG-3) | Potency (OV90) | Potency (PA-1) | Potency (SKOV3) | Potency (Tov-21-G) | Potency (Tov112D)

CC(C)=CC/C=C(\C)[C@H]1CC[C@]2(C)[C@@H]1[C@H](O)C[C@@H]1[C@@]3(C)CC[C@H](O)C(C)(C)[C@@H]3[C@@H](O[C@@H]3O[C@H](CO)[C@@H](O)[C@H](O)[C@H]3O)C[C@]12C
inactive: Potency (JEG-3) | Potency (OV90) | Potency (PA-1) | Potency (SKOV3) | Potency (Tov-21-G) | Potency (Tov112D)

CC1=C(C(=O)O[C@@H]2O[C@H](COC3OCC(O)C(O)C3O)[C@@H](O)[C@H](O)[C@H]2O)C(C)(C)CCC1 (stereo partly drawn)
inactive: Potency (JEG-3) | Potency (OV90) | Potency (PA-1) | Potency (SKOV3) | Potency (Tov-21-G) | Potency (Tov112D)

CC1C(OC(=O)c2ccccc2)C(O)C2C(C(=O)O)=COC(OC3OC(CO)C(O)C(O)C3O)C12 (stereo not drawn)
inactive: Potency (JEG-3) | Potency (OV90) | Potency (PA-1) | Potency (SKOV3) | Potency (Tov-21-G) | Potency (Tov112D)

C=C(C(=O)OC)C1C(O)CC2(C)C(=O)CCC(O)(CO)C2C1O (stereo not drawn)
inactive: Potency (JEG-3) | Potency (OV90) | Potency (PA-1) | Potency (SKOV3) | Potency (Tov-21-G) | Potency (Tov112D)

C[C@@H]1O[C@@H](O[C@H]2[C@H](O[C@H]3CC[C@@]4(C)C(CC[C@]5(C)C4CC=C4[C@@H]6CC(C)(C)CC[C@]6(C(=O)O[C@@H]6OC[C@H](O)[C@H](O)[C@H]6O[C@@H]6O[C@@H](C)[C@H](O[C@@H]7O[C@H](CO)[C@@H](O)[C@H](O)[C@H]7O)[C@H](O)[C@H]6O)[C@H](O)C[C@]45C)C3(C)C)O[C@H](CO)[C@@H](O[C@@H]3OC[C@@H](O)[C@H](O)[C@H]3O)[C@@H]2O)[C@H](O)[C@H](O)[C@H]1O (stereo partly drawn)
inactive: activity change, negative = cytotoxicity (JEG-3) 5.72% [at 6.55 µM] | activity change, negative = cytotoxicity (OV90) 11.1% [at 6.55 µM] | activity change, negative = cytotoxicity (PA-1) 4.23% [at 6.55 µM] | activity change, negative = cytotoxicity (SKOV3) -6.09% [at 6.55 µM] | activity change, negative = cytotoxicity (Tov-21-G) 2.71% [at 6.55 µM] | activity change, negative = cytotoxicity (Tov112D) -23.4% [at 6.55 µM]

CN(C)C(=O)NC1CCC(CCN2CCN(c3cccc(Cl)c3Cl)CC2)CC1 (stereo not drawn)
inactive: activity change, negative = cytotoxicity (JEG-3) 8.74% [at 11.6 µM] | activity change, negative = cytotoxicity (OV90) 0.264% [at 11.6 µM] | activity change, negative = cytotoxicity (PA-1) 1.34% [at 11.6 µM] | activity change, negative = cytotoxicity (SKOV3) 0.966% [at 11.6 µM] | activity change, negative = cytotoxicity (Tov-21-G) 4.37% [at 11.6 µM] | activity change, negative = cytotoxicity (Tov112D) 2.02% [at 11.6 µM]

CC1NC(=O)CCCNC(=O)C(Cc2c[nH]c3ccccc23)NC(=O)C(C)NC(=O)C(C(C)C)NC(=O)C(C(C)c2ccccc2)NC(=O)C(C(C)C)NC1=O (stereo not drawn) (cyclo([GABA]AV[ξPhe(βξ-Me)]VAW); configuration not given here)
inactive: Potency (JEG-3) | Potency (OV90) | Potency (PA-1) | Potency (SKOV3) | Potency (Tov-21-G) | Potency (Tov112D)

Fc1ccc2nc(CCC#Cc3ccccn3)cn2c1
inactive: Potency (JEG-3) | Potency (OV90) | Potency (PA-1) | Potency (SKOV3) | Potency (Tov-21-G) | Potency (Tov112D)

O=C1N=C(N2CCOCC2)CN1c1ccc(Cl)cc1
inactive: Potency (JEG-3) | Potency (OV90) | Potency (PA-1) | Potency (SKOV3) | Potency (Tov-21-G) | Potency (Tov112D)

C[C@H]1C(=O)N2c3ccccc3[C@@]3(O)C[C@@H]4C(=O)N[C@](C)(c5nc6ccccc6c(=O)n54)N1[C@@H]23
inactive: Potency (JEG-3) | Potency (OV90) | Potency (PA-1) | Potency (SKOV3) | Potency (Tov-21-G) | Potency (Tov112D)

CC(C)=CCC/C(C)=C/CC/C(C)=C/COC1OC(COC2OCC(OC3OCC(O)C(O)C3O)C(O)C2O)C(O)C(OC2OC(C)C(OC3OC(C)C(OC4OCC(OC5OC(C)C(O)C(O)C5O)C(O)C4O)C(O)C3O)C(O)C2O)C1O (stereo not drawn)
inactive: activity change, negative = cytotoxicity (JEG-3) -0.54% [at 6.55 µM] | activity change, negative = cytotoxicity (OV90) -9.19% [at 6.55 µM] | activity change, negative = cytotoxicity (PA-1) -4.48% [at 6.55 µM] | activity change, negative = cytotoxicity (SKOV3) -3.45% [at 6.55 µM] | activity change, negative = cytotoxicity (Tov-21-G) -0.577% [at 6.55 µM] | activity change, negative = cytotoxicity (Tov112D) -7.57% [at 6.55 µM]

COc1cc(Br)c(S(=O)(=O)Nc2ccc(C(F)(F)F)c(O[C@@H]3CCN(C)C3)c2)cc1OC
inactive: Potency (JEG-3) | Potency (OV90) | Potency (PA-1) | Potency (SKOV3) | Potency (Tov-21-G) | Potency (Tov112D)
